Activity calls are given as the source filed them.
How the values were obtained:
[1] = test system: Human papillomavirus type 1a protein E7 (residues 44-93); test: small molecules binding HPV E7 44-93 – biochemical, small-molecule microarray, residues 44-93, 635 nm fluorescence, primary screen (AID 1108); details: fluorescence 635 nm, higher = more signal;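 note: E7 fragment applied at 1 µg/mL in TBST for 1 h at 4 C; score combines spot fluorescence with its signal to noise ratio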
[2] = hepatitis C replication reporter changes, two-sided – Huh7 cells, luciferase reporter, HCV replication inhibitor project, primary screen (AID 1109); details: Huh7 HCV replicon luciferase reporter, 48 h; higher = more signal;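 note: huh7 hepatoma cells harbouring a luciferase neomycin HCV replicon reporter; luciferase luminescence as measure of HCV replicon replication; test concentration not given here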
[3] = target: Left-right determination factor 2 (Homo sapiens) (UniProt O00292); test: small molecules binding LEFTY2 protein – biochemical, small-molecule microarray, 635 nm fluorescence scan, primary screen (AID 1110); details: higher = more signal
Chain of Left-right determination factor 2 (Homo sapiens) (O00292 whole entry, looked up): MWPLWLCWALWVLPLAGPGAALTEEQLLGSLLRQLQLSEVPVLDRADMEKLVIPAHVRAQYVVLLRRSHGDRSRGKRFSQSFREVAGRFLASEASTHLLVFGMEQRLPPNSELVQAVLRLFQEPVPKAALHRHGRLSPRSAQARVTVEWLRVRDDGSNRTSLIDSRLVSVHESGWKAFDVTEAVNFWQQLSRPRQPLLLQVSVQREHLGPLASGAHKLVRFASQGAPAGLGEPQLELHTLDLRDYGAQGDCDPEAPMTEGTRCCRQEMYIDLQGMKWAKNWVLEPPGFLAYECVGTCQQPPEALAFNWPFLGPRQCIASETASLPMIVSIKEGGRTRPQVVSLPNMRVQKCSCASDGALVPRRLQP

[4] = target: Calmodulin-1 (Homo sapiens) (UniProt P0DP23); test: small molecules binding calmodulin-1 with EGTA – biochemical, small-molecule microarray, Cy5-labelled CALM1, profiling panel (AID 1111); details: Cy5-CALM1 binding fluorescence, higher = more signal;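 note: labelled calmodulin applied in Tris saline Tween buffer holding calcium plus EGTA and DTT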
[5] = target: Calmodulin-1 (Homo sapiens) (UniProt P0DP23); test: small molecules binding Ca-loaded calmodulin-1 – biochemical, small-molecule microarray, Cy5-labelled CALM1, plus calcium, artefact control for SMM control-protein annotation, profiling panel (AID 1112); details: Cy5-CALM1 binding fluorescence, higher = more signal;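 note: score merges spot fluorescence with signal to noise from triplicate slides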
[6] = probe aWnt5a binding to arrayed compounds – biochemical, biotinylated probe, 635/667 nm fluorescence, primary screen (AID 1113); details: small-molecule microarray, higher = more signal;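 note: score merges 667 nm fluorescence intensity with signal-to-noise per printed feature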
[7] = probe aShh binding to arrayed compounds – biochemical, biotinylated probe, 635/667 nm fluorescence, primary screen (AID 1114); details: small-molecule microarray, higher = more signal;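 note: probe is biotin-labelled aShh protein from a stem cell growth factor screen; measures binding of labelled protein to compounds printed on the slide; score merges feature fluorescence at 667 nm with signal-to-noise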
[8] = probe aNog binding to arrayed compounds – biochemical, biotinylated probe, 635/667 nm fluorescence, primary screen (AID 1115); details: small-molecule microarray, higher = more signal;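 note: probe is biotinylated aNog protein used at 0.15 µg/mL for 1 h at 4 C; z-score combines 667 nm fluorescence of each spot with its signal to noise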
[9] = target: Torsin-1A-interacting protein 1 (Homo sapiens) (UniProt Q5JTV8); test: compound microarray binding of lysate hLAP1 – cell lysate, small-molecule microarray, COS7 lysate, 635/667 nm fluorescence, primary screen (AID 1116); details: 635 nm fluorescence, higher = more signal
Chain of Torsin-1A-interacting protein 1 (Homo sapiens) (Q5JTV8 whole entry, looked up): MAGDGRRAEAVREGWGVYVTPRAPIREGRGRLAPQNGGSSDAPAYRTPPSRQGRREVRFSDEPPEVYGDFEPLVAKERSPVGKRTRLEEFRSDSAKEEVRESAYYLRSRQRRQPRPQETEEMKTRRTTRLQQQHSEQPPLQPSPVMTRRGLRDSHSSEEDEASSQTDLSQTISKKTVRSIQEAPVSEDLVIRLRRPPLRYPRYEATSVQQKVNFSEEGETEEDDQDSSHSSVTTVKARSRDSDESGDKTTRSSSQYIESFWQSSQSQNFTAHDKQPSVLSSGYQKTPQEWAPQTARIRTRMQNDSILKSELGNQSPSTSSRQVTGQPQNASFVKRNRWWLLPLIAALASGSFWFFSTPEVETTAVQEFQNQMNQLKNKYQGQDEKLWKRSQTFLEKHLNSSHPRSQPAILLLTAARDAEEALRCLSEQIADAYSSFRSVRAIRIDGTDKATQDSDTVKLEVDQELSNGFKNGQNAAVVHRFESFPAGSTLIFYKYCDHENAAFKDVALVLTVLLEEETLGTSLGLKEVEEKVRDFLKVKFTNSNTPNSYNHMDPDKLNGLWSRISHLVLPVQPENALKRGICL

[10] = target: Alpha-bungarotoxin (Bungarus multicinctus) (UniProt P60615); test: compounds binding labelled alpha-BTX control protein – biochemical, small-molecule microarray, Alexa647 label, 635/667 nm fluorescence, artefact control for SMM control protein annotation, profiling panel (AID 1117); details: alpha-BTX-A647 binding fluorescence, higher = more signal
Chain of Alpha-bungarotoxin (Bungarus multicinctus) (P60615 whole entry, looked up): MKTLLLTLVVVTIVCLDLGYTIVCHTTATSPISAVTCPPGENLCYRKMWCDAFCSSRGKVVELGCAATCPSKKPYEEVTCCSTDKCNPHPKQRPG

Albumin (Bos taurus) = Albumin (Bos taurus) (UniProt P02769); test: compounds binding labelled BSA control protein – biochemical, small-molecule microarray, Alexa647 label, 635/667 nm fluorescence, artefact control for SMM control protein annotation, profiling panel (AID 1118); details: BSA-A647 binding, fluorescence 635 nm, higher = more signal;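 note: score merges 667 nm emission intensity and signal-to-noise per printed compound spot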
Chain of Albumin (Bos taurus) (P02769 whole entry, looked up): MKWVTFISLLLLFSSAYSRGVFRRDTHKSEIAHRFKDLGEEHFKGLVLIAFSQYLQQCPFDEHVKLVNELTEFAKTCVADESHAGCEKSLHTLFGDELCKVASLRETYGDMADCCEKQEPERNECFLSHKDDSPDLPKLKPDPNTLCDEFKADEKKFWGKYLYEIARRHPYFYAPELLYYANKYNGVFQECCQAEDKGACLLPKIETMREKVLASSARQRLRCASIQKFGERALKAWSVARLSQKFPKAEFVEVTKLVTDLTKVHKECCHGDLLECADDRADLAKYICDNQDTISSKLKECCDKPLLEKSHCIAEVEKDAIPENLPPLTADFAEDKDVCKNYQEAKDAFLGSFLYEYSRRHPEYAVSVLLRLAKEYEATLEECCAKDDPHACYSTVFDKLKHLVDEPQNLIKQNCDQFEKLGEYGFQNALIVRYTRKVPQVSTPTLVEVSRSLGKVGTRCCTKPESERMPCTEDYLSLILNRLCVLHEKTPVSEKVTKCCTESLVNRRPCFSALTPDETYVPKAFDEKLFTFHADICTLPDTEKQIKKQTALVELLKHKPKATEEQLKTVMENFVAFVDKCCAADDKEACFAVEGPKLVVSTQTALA

[11] = probe aXIP binding to arrayed compounds – biochemical, NeuroSMM set, 635/667 nm fluorescence, primary screen (AID 1119); details: small-molecule microarray, higher = more signal, called active from +8 up or from −8 down;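 note: probe is the protein aXip251-270 applied at 1 µg/mL to compound-printed slides; binding of probe to printed compounds measured as 667 nm fluorescence plus signal to noise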
[12] = probe aNOTCH3 binding on compound microarray – biochemical, small-molecule microarray, 635/667 nm fluorescence, primary screen (AID 1120); details: higher = more signal;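 note: probe is a biotin-tagged antibody raised against NOTCH3 rather than NOTCH3 protein; score merges spot fluorescence near 667 nm with spot signal to noise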
[13] = probe aNOTCH2 binding on compound microarray – biochemical, small-molecule microarray, 635/667 nm fluorescence, primary screen (AID 1121); details: higher = more signal;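 note: score merges feature fluorescence read at 667 nm with its signal to noise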
[14] = target: Carbonic anhydrase 2 (Homo sapiens) (UniProt P00918); test: compounds binding carbonic anhydrase 2 – biochemical, small-molecule microarray, Alexa647-labelled CAII, profiling panel (AID 1122); details: CAII-A647 binding fluorescence, higher = more signal
[15] = COS7 lysate on small-molecule microarray, probe aHis, 635 nm (AID 1123); details: COS7 cell lysate, fluorescence, higher = more signal;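 note: z-score combines 667nm fluorescence intensity with signal-to-noise per printed compound spot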
[16] = probe aLAP1 signal on lysate-treated microarray – cell lysate, small-molecule microarray, COS7 lysate, primary screen (AID 1124); details: probe aLAP1, fluorescence, higher = more signal;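 note: lysate comes from COS7 cells expressing LAP1 and is applied at 0.3 µg/mL; score merges spot fluorescence near 667 nm with signal-to-noise over triplicate slides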
Sam68 (KHDRBS1) = test: compounds binding KHDRBS1 protein – biochemical, small-molecule microarray, 635 nm fluorescence, primary screen (AID 1125); details: higher = more signal;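 note: score merges 667 nm channel intensity with signal to noise over triplicate slides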
[17] = test system: Chordin-like protein 2 (CHRDL2); test: compounds binding chordin-like 2 – biochemical, small-molecule microarray, 635 nm fluorescence, primary screen (AID 1126); details: fluorescence 635 nm, higher = more signal;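 note: printed compound slides probed with Chrdl2 protein at 4 µg/mL for 1 h at 4 C; score merges 667 nm emission intensity with signal to noise over three replicate slides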
[18] = target: Concanavalin-A (Canavalia ensiformis) (UniProt P02866); test: compounds binding concanavalin A lectin – biochemical, small-molecule microarray, Alexa647 label, 635 nm, artefact control for SMM control protein annotation, primary screen (AID 1127); details: ConA-A647 binding fluorescence, higher = more signal;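 note: z combines 667 nm emission intensity with signal-to-noise across three replicate slides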
Chain of Concanavalin-A (Canavalia ensiformis) (P02866 whole entry, looked up): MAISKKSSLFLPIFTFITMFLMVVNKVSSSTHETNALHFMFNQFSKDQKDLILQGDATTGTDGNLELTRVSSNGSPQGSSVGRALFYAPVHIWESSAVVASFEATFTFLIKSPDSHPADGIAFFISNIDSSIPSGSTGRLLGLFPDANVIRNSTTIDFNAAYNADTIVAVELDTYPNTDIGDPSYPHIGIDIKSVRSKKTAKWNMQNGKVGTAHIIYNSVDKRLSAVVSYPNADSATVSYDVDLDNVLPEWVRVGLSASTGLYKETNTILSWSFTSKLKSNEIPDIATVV

Row | SMILES | composite z-score [1] | z-score [2] | composite z-score [3] | composite z-score [4] | composite z-score [5] | composite z-score [6] | composite z-score [7] | composite z-score [8] | composite z-score [9] | composite z-score [10] | composite z-score (Albumin (Bos taurus)) | composite Z-score [11] | composite z-score [12] | composite z-score [13] | composite z-score [14] | composite z-score [15] | composite z-score [16] | composite z-score (Sam68 (KHDRBS1)) | composite z-score [17] | composite z-score [18]
1 | COC(=O)[C@@]1(Cc2ccc(F)cc2)[C@H]2c3cc(C(=O)N(C)C)n(Cc4ccc(OC)c(OC)c4)c3C[C@H]2CN1C(=O)c1ccccc1 | 0.0897 | -1.44 | -0.137 | 0.482 | 0.0167 | 0.0833 | 0.299 | 0.338 | 0.0894 | 0.0611 | 0.378 | 0.206 (inactive) | 0.194 | 0.265 | 0.866 | 0.383 | -0.253 | -0.309 | 0.106 | -0.189
2 | COC(=O)CC1OC1[C@H](C)[C@@H](OC)C(C)C (stereo not given in full) | -0.792 | -0.0397 | 0.389 | -0.723 | -1.26 | -0.1 | -0.147 | -0.487 | 0.601 | 0.93 | -0.294 | 0.406 (inactive) | -0.0647 | -0.124 | 0.232 | -0.64 | 0.229 | -0.22 | 1.03 | -0.321
3 | COCCCNC(=O)[C@@]1(Sc2ccc(C)cc2)CC(=O)N(Cc2ccccc2)[C@@H]1c1ccc(CO)cc1I | 0.362 | -2.02 | -1.54 | -1.11 | 0.214 | -0.0928 | -0.0362 | -0.176 | 1.5 | 1.23 | 0.757 | 0.394 (inactive) | -0.178 | 0.0079 | 0.688 | 0.987 | 0.791 | -0.249 | -0.527 | -1.27
4 | CC(CCN1CCc2nc(-c3ccccc3)c(-c3ccccc3)cc2C1)=NO[C@@H](C)c1cn([C@H](CO)Cc2ccccc2)nn1 | -0.127 | -0.985 | 0.555 | 0.0845 | 0.444 | -0.139 | -0.221 | -0.305 | -0.273 | 1.42 | 0.908 | 0.715 (inactive) | 0.0242 | -0.117 | 0.526 | -0.478 | -0.208 | -0.163 | 0.0808 | -0.602
5 | CCN1C(=O)[C@H]2[C@H]3[C@H](O)[C@H](O)CC(=NOCc4ccccc4)[C@H]3CC[C@H]2C1=O | -0.0677 | 0.396 | 0.387 | -0.253 | -0.787 | -0.139 | -0.214 | 0.128 | 0.151 | 0.437 | -0.0796 | 0.0894 (inactive) | 0.0258 | -0.041 | 0.336 | 0.452 | 0.491 | -0.144 | 0.248 | 0.21

Reference: PubChem BioAssay
